Records with an inconclusive call do not appear. Where a call stands in place of a potency, no number is given. The source made the active and inactive calls. The call rests on the fitted dose curve; in most records, active means well fitted cell-killing curve with a large enough effect; inconclusive means small, poorly fitted or top-dose-only effect, or another doubt; inactive means flat fitted curve, though single readings scatter.
assay: Vero cells viability counterscreen for qRT-PCR qHTS assay of selected Zika virus inhibitors; settings: CellTiter-Glo ATP luminescence, 24 h; series mostly up to 41.8 µM
Description: Assay Submitters (PI): Avindra Nath, Ph.D., National Institute of Neurological Disorders and Stroke (NINDS), Bethesda, MD Radhakrishnan Padmanabhan, Ph.D., Georgetown University (GU), Washington D.C. Zika Virus causes congenital defects, including microcephaly and is associated with Guillain-Barre syndrome, eningoencephalitis and myelitis in infected adult. […] Using a target-based approach, we hope to establish a screening paradigm to uncover novel, cell-active NS2B-NS3 protease (Zika Virus) specific inhibitors from NCATS' collection of small molecules using qHTS. […] Four assay panel was created to identify potential Zika Virus inhibitors. Namely, (1) GU unlinked NS2B-NS3 AMC tagged protease qHTS, (2) GU unlinked NS2B-NS3 Rhodamine tagged protease qHTS, (3) NINDS linked NS2B-NS3 AMC tagged protease qHTS, (4) NINDS linked NS2B-NS3 Rhodamine tagged protease qHTS. Inhibitors of the Zika virus primary screens are confirmed using qRT-PCR secondary assays, mCherry orthogonal assay, and Vero cells viability counterscreen. Cytotoxic compounds identified in the Vero cell viability counterscreen were excluded from the list of potential Zika virus inhibitors. Early Translation Branch (ETB) National Center for Advancing Translational Sciences (NCATS), Rockville, MD National Institute of Health (NIH), Bethesda, Maryland
Vero Cell Viability Assay: Vero cell cytotoxicity was determined using a luminescent readout with CellTiter Glo reagent (Promega, Madison, WI), which is based on measuring the ATP content within cells. Briefly, 4 uL of Vero cells at 2.5 x 10^5 cells/mL in DMEM containing 4% FBS were dispensed into 1536-well solid bottom tissue treated white plate using a Multidrop Combi dispenser (Thermo Scientific). Plates were incubated at 37 degrees C, 95% humidity, and 5% CO2 overnight to allow for cell attachment. Compounds were dissolved in DMSO at different concentrations and transferred via pintool (Wako Automation), for a final concentration of 57 uM - 0.029 uM. Plates were again incubated for 24 hours, followed by a 2 uL addition of CellTiter Glo. Finally, plates were incubated for 30 minutes at 37 degrees C and 5% CO2 before being read on a ViewLux (Perkin Elmer) for luminescence.

SMILES | Potency | activity change, negative = cytotoxicity
CC1(C)CCC(CN2CCN(c3ccc(C(=O)NS(=O)(=O)c4ccc(NCC5CCOCC5)c([N+](=O)[O-])c4)c(Oc4cnc5[nH]ccc5c4)c3)CC2)=C(c2ccc(Cl)cc2)C1 | 3.16 µM (active) | –
Oc1cc2ccccc2c2ccccc12 | 11.2 µM (active) | –
Cc1ccc2[nH]c(=O)c(C3=NN(C(=O)CCC(=O)O)C(c4ccc(Br)cc4)C3)c(-c3ccccc3)c2c1 (stereo not given) | inactive | –
COc1ccc(NS(=O)(=O)c2ccc(NS(=O)(=O)c3ccc4c(c3)OCCO4)cc2)cc1 | inactive | –
CC(=O)O[C@@H]1C[C@]2(C)[C@@]3(CCC4[C@@]5(C)CC[C@H](O[C@@H]6O[C@H](C(=O)O)[C@@H](O)[C@H](O[C@@H]7O[C@H](CO)[C@H](O)[C@H](O)[C@H]7O[C@@H]7O[C@@H](C)[C@H](O)[C@@H](O)[C@H]7O[C@@H]7OC[C@](O)(CO)[C@H]7O)[C@H]6O[C@@H]6O[C@H](CO)[C@H](O)[C@H](O)[C@H]6O)C(C)(C)C5CC[C@]42C)O[C@@H](O)[C@]12C3CC(C)(C)[C@@H](OC(=O)/C=C/c1ccc(O)c(O)c1)[C@@H]2OC(=O)/C=C/c1ccccc1 (stereo not given in full) | – | 2.61% [at 7.93 µM] (inactive)
O=C(O)c1cccc(-c2ccc(-c3cn(C(=O)N4CCCCC4Cc4ccccc4)nn3)cc2)c1 (stereo not given) | inactive | –
O=C(O)c1ccc(O)c2ncc(N3CCCN(CCc4cccc5ccccc45)CC3)cc12 | inactive | –
O=C(O)c1ccc(S(=O)(=O)N(Cc2ccc(OC(F)(F)F)cc2)c2ncc(C(F)(F)F)cc2Cl)cc1 | inactive | –
CC(C)(C)Sc1c(CC(C)(C)C(=O)O)n(Cc2ccc(Cl)cc2)c2ccc(OCc3ccc4ccccc4n3)cc12 | inactive | –
Cc1cc(C(C#N)c2ccc(Cl)cc2)c(Cl)cc1NC(=O)c1cc(I)cc(I)c1O (stereo not given) | 31.6 µM (active) | –
COc1cc(C)c(C(=O)OC2C(C)OC(OC3CCC(C)C4C3C=C(C)C3/C(C)=C\CC/C(C)=C/C5(C)C=C(C(=O)O)C(C)CC56OC(=O)/C(=C(\O)C34C)C6=O)C(O)C2O)c(OC)c1 (stereo not given) | – | 3.72% [at 10.4 µM] (inactive)
N#CC(c1ccnc(OCc2ccc(CN3CCOCC3)cc2)n1)c1nc2ccccc2s1 (stereo not given) | inactive | –
COc1cnc(-c2ccc(Cn3c(CC(C)(C)C(=O)O)c(SC(C)(C)C)c4cc(OC[C@@H]5Cc6ccccc6N5C(C)=O)ccc43)cc2)nc1 | inactive | –
CCOc1ccc(-c2cc(NC(=O)c3c(F)cccc3F)c(C(=O)O)s2)cc1 | inactive | –
Cc1ccn(-c2cc(Cl)ccc2[C@@H](Oc2cc(-c3ccc(C[C@H](N)C(=O)O)cc3)nc(N)n2)C(F)(F)F)n1 | inactive | –
C=C1c2cccc(O)c2C(O)=C2C(=O)[C@]3(O)C(O)=C(C(N)=O)C(=O)[C@@H](N(C)C)[C@@H]3[C@@H](O)[C@H]12 | inactive | –
O=C(O)Cc1cc(I)c(Oc2ccc(O)c(I)c2)c(I)c1 | inactive | –
Cc1ccc2nc(NS(=O)(=O)c3ccc(Cl)cc3)c(Nc3ccc(C(=O)O)cc3)nc2c1 | inactive | –
COc1cc(/C=C(\C#N)C(=O)Nc2nnc(C(F)(F)F)s2)ccc1OCc1ccc(C(F)(F)F)cc1C(F)(F)F | inactive | –
Oc1c(Cl)cc(Cl)c(Cl)c1Cc1c(O)c(Cl)cc(Cl)c1Cl | 35.5 µM (active) | –

SMILES | Potency | activity change, negative = cytotoxicity
O=C(Nc1cc(C(F)(F)F)cc(C(F)(F)F)c1)c1cc(Cl)ccc1O | inactive | –
CCCCCc1ccc(/C=C/C(=O)Nc2cc(Cl)ccc2C(=O)O)cc1 | inactive | –
CC(=O)Nc1ccc([C@H](C)C(=O)Nc2ncc(C(C)C)s2)cc1 | 2.82 µM (active) | –
CO[C@H]1C[C@@H](O[C@@H]2/C(C)=C/C[C@@H]3C[C@@H](C[C@]4(CC[C@H](C)[C@@H](C5CCCCC5)O4)O3)OC(=O)[C@@H]3C=C(C)/C(=N/O)[C@H]4OC/C(=C\C=C\[C@@H]2C)[C@]43O)O[C@@H](C)[C@H]1O | 25.1 µM (active) | –
COc1cc(/C=C/c2ccccc2)c(C(=O)O)c(O)c1CC=C(C)C | inactive | –
O=C(O)c1ccc2c(ccc3nn(-c4ccc(/C=C/c5ccc(-n6nc7ccc8cc(C(=O)O)ccc8c7n6)cc5[S+](=O)([O-])[O-])c([S+](=O)([O-])[O-])c4)nc32)c1 | inactive | –
CC(Oc1ccccc1)C(=O)Nc1ccc(C(=O)OCc2cc(=O)n3nc(C4CC4)sc3n2)cc1 (stereo not given) | inactive | –
CN(CC(=O)N(Cc1ccc(C2CCCCC2)cc1)c1ccc(C(=O)O)cc1)S(=O)(=O)c1c(F)c(F)c(F)c(F)c1F | 7.94 µM (active) | –
N#CC1C(=O)Nc2scc(-c3ccc(-c4ccccc4O)cc3)c2C1=O (stereo not given) | inactive | –
CN(C)[C@@H]1C(=O)C(C(N)=O)=C(O)[C@@]2(O)C(=O)C3=C(O)c4c(O)cccc4C[C@H]3C[C@@H]12 | inactive | –
Oc1cccc(-c2c3nc(c(-c4cccc(O)c4)c4ccc([nH]4)c(-c4cccc(O)c4)c4nc(c(-c5cccc(O)c5)c5ccc2[nH]5)CC4)C=C3)c1 | inactive | –
O=C(O)C1(Cc2cccc(Nc3nccs3)n2)CCC(Oc2cccc(Cl)c2F)CC1 (stereo not given) | inactive | –
CCOc1c2c(c(OCC)c3ccccc13)C(=O)N(c1ccc(CC(=O)NS(=O)(=O)c3ccccc3)cc1)C2 | inactive | –
COc1ccc(-c2ccccc2)cc1NS(=O)(=O)c1cc(Cl)cc(Cl)c1O | inactive | –
O=C(O)Cc1cccc(OCCCN(Cc2cccc(C(F)(F)F)c2Cl)CC(c2ccccc2)c2ccccc2)c1 | inactive | –
COc1cc(Nc2nc3ccccc3nc2NS(=O)(=O)c2cccc(NC(=O)c3ccc(C)c(OC)c3)c2)cc(OC)c1 | inactive | –
CC(C)=CCCC1(C)C=Cc2c(O)c3c(c(CC=C(C)C)c2O1)OC12C(=CCCC1C(C)(C)O[C@@]2(C/C=C(\C)C(=O)O)C(=O)O)C3=O (stereo not given in full) | inactive | –
CCOC(=O)c1ccc(N2C(=O)c3n[nH]c(-c4cccs4)c3C2c2ccc(C(C)(C)C)cc2)cc1 (stereo not given) | inactive | –
O=C1NC(=O)/C(=C/c2cccc(C(F)(F)F)c2)S1 | inactive | –
CCOC(=O)c1ccc(N2C(=O)c3n[nH]c(-c4cccs4)c3C2c2ccc(Cl)cc2Cl)cc1 (stereo not given) | 25.1 µM (active) | –

— PubChem BioAssay AID1347170 (National Center for Advancing Translational Sciences (NCATS), 2019)
